Values without a mark were called inactive.

The subject of one assay is Madurella mycetomatis MM55. Briefly: growth relative to untreated control; higher = less inhibition, active = 20 or less. To be noted: 25 µM. How it is done:
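Hyphal fragments of M. mycetomatis MM55 or F. senegalensis CBS197.79 in RPMI 1640/MOPS were exposed to each MMV COVID Box or Global Health Priority Box compound at 100 or 25 µM for 7 days at 37 °C. Viability was read with MTS (490 nm, M. mycetomatis) or resazurin (600 nm, F. senegalensis), background-corrected with a medium-only control and expressed as % growth relative to the untreated growth control. Inhibition of more than 80% was taken as growth inhibition.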
On to `CC(C)(C)Nc1ncc2nc(Nc3cccc(C(F)(F)F)c3)n(CC3CCNCC3)c2n1`, for which the growth was 107%.

On to `CN(C)CCn1cnc2sc3c(c2c1=O)CCC(NCc1cccc(Cl)c1)C3` (stereo not given), for which the growth is 36.1%.

On to `Cc1cccc2c1N(C(=O)c1cc(Br)nn1-c1ncccc1Cl)CN(C(C)C)C2=O`, for which the growth is 91.9%.

For `CN(C)C(=O)COC(=O)Cc1ccc(OC(=O)c2ccc(NC(=N)N)cc2)cc1`, the growth was 77.6%.

Take `CC(C)C[C@H](NC(=O)[C@H](Cc1ccccc1)NC(=O)c1cnccn1)B(O)O`: the growth is 113%.

With `Cc1c(-c2ccc(-c3ccccc3F)cc2)nc2ccc(F)cc2c1C(=O)O`, the growth was 115%.

For the compound `O=C(NC1CCCc2c1[nH]c1ccc(Cl)cc21)c1ccccn1` (stereo not given), the growth is 35.3%.

Consider `FC(F)(F)c1cc(Cl)cc(Nc2nc3cnc(NC4CCOCC4)nc3n2C2CCNCC2)c1`, for which the growth was 111%.

Consider `CNC(=O)c1cc(-c2n[nH]c3ccc(-c4nc(C5CCCN5)n[nH]4)cc23)ccc1F` (stereo not given), for which the growth was 98.4%.

Take `O=S(=O)(NCC1(O)CCOc2ccccc21)c1ccccc1F` (stereo not given): the growth is 101%.

As for `CC(C)c1nc(CN(C)C(=O)N[C@H](C(=O)N[C@@H](Cc2ccccc2)C[C@H](O)[C@H](Cc2ccccc2)NC(=O)OCc2cncs2)C(C)C)cs1`, the growth is 74.1%.

In the case of `CN1CCC(Oc2nc(Nc3ccccc3)nc3[nH]cc(-c4cnn(C)c4)c23)CC1`, the growth is 78.3%.

Take `CC(C)OC(=O)[C@H](C)N[P@](=O)(OC[C@H]1O[C@@H](n2ccc(=O)[nH]c2=O)[C@](C)(F)[C@@H]1O)Oc1ccccc1`: the growth is 94.5%.

`C[C@H](NC(=O)c1cc2cccc(F)c2[nH]1)c1ccccc1`: the growth is 26.9%.

With `Cc1cc(Nc2cn3cc(-c4cnn(C(F)F)c4)ccc3n2)nc(C)n1`, the growth is 95.2%.

As to `N=C(N)Nc1ccc(C(=O)Oc2ccc3cc(C(=N)N)ccc3c2)cc1`, the growth was 79.9%.

Regarding `c1ccc(-c2ccnc(C3CCN(CC45CNCC4C5)CC3)n2)cc1` (stereo not given), the growth was 71.4%.

On to `Cc1cnc2nc(NC3COc4ccc(F)cc43)nc(NC3CCC4(CCCC4)CC3)c2c1` (stereo not given), for which the growth is 73.6%.

In the case of `CN1[C@H]2CC[C@H]1CC(OC(c1ccccc1)c1ccccc1)C2` (stereo not given in full), the growth is 82.4%.

On to `CC(=O)N1CCN(c2ccc(OC[C@H]3CO[C@](Cn4ccnc4)(c4ccc(Cl)cc4Cl)O3)cc2)CC1`, for which the growth is 3.29% (active).

Still in this assay, the particulars now being: 100 µM.
`CC(C)(C)Nc1ncc2nc(Nc3cccc(C(F)(F)F)c3)n(CC3CCNCC3)c2n1`: the growth is 69.3%.

`CN(C)CCn1cnc2sc3c(c2c1=O)CCC(NCc1cccc(Cl)c1)C3` (stereo not given): the growth is 5.28% (active).

As for `Cc1cccc2c1N(C(=O)c1cc(Br)nn1-c1ncccc1Cl)CN(C(C)C)C2=O`, the growth is 153%.

On to `CN(C)C(=O)COC(=O)Cc1ccc(OC(=O)c2ccc(NC(=N)N)cc2)cc1`, for which the growth was 93.2%.

Consider `CC(C)C[C@H](NC(=O)[C@H](Cc1ccccc1)NC(=O)c1cnccn1)B(O)O`, for which the growth is 85.1%.

With `Cc1c(-c2ccc(-c3ccccc3F)cc2)nc2ccc(F)cc2c1C(=O)O`, the growth was 83.3%.

Consider `O=C(NC1CCCc2c1[nH]c1ccc(Cl)cc21)c1ccccn1` (stereo not given), for which the growth is 9.39% (active).

`FC(F)(F)c1cc(Cl)cc(Nc2nc3cnc(NC4CCOCC4)nc3n2C2CCNCC2)c1`: the growth is 5.14% (active).

Consider `CNC(=O)c1cc(-c2n[nH]c3ccc(-c4nc(C5CCCN5)n[nH]4)cc23)ccc1F` (stereo not given), for which the growth was 71.5%.

Turning to `O=S(=O)(NCC1(O)CCOc2ccccc21)c1ccccc1F` (stereo not given), the growth is 102%.

In the case of `CC(C)c1nc(CN(C)C(=O)N[C@H](C(=O)N[C@@H](Cc2ccccc2)C[C@H](O)[C@H](Cc2ccccc2)NC(=O)OCc2cncs2)C(C)C)cs1`, the growth is 82.2%.

`CN1CCC(Oc2nc(Nc3ccccc3)nc3[nH]cc(-c4cnn(C)c4)c23)CC1`: the growth was 17.9% (active).

As to `CC(C)OC(=O)[C@H](C)N[P@](=O)(OC[C@H]1O[C@@H](n2ccc(=O)[nH]c2=O)[C@](C)(F)[C@@H]1O)Oc1ccccc1`, the growth is 85.7%.

`C[C@H](NC(=O)c1cc2cccc(F)c2[nH]1)c1ccccc1`: the growth was 6.74% (active).

Consider `Cc1cc(Nc2cn3cc(-c4cnn(C(F)F)c4)ccc3n2)nc(C)n1`, for which the growth was 58.6%.

With `N=C(N)Nc1ccc(C(=O)Oc2ccc3cc(C(=N)N)ccc3c2)cc1`, the growth is 72.3%.

For `c1ccc(-c2ccnc(C3CCN(CC45CNCC4C5)CC3)n2)cc1` (stereo not given), the growth is 134%.

`Cc1cnc2nc(NC3COc4ccc(F)cc43)nc(NC3CCC4(CCCC4)CC3)c2c1` (stereo not given): the growth is 38.8%.

For `CN1[C@H]2CC[C@H]1CC(OC(c1ccccc1)c1ccccc1)C2` (stereo not given in full), the growth was 84.3%.

Consider `CC(=O)N1CCN(c2ccc(OC[C@H]3CO[C@](Cn4ccnc4)(c4ccc(Cl)cc4Cl)O3)cc2)CC1`, for which the growth was 3.16% (active).

Values taken from the supplement of paper PMC11172423.
